Measured values published in the supplement of paper PMC6555819.

Assays:
Assay in all cases: PBM binding z-score (relative to random genomic background probes); higher = stronger binding; sequences stand for … in GC…GCGATTGACAGCGTAGAATGAAGG
[1] = system: FXR:RXRa (NR concentration 270 nM, RXRa partner concentration 90 nM)
Procedure, shortened: (§1)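 Ligand-free nuclear receptor dimers were applied to custom Agilent 4×180K protein-binding microarrays whose double-stranded probes carried direct-repeat seeds, single-nucleotide variants, half-site ablations and random human genomic background sequences in 34-nt variable regions. Incubation lasted 1 h. Binding z-scores were computed against the random background probes from regression-normalized fluorescence.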

[2] = system: LXRa:RXRa (NR concentration 270 nM, RXRa partner concentration 90 nM)
Procedure, shortened: as §1

[3] = system: LXRa homodimer (NR concentration 270 nM)
Procedure, shortened: as §1

[4] = system: LXRb:RXRa (NR concentration 270 nM, RXRa partner concentration 90 nM)
Procedure, shortened: as §1

[5] = system: LXRb homodimer (NR concentration 270 nM)
Procedure, shortened: as §1

[6] = system: PPARa:RXRa (NR concentration 270 nM, RXRa partner concentration 90 nM)
Procedure, shortened: as §1

[7] = system: PPARg:RXRa (NR concentration 180 nM, RXRa partner concentration 90 nM)
Procedure, shortened: as §1

[8] = system: PPARg:RXRa 270nM:90nM, anti-RXR (NR concentration 270 nM, RXRa partner concentration 90 nM)
Procedure, shortened: as §1

[9] = system: PPARg:RXRa 30nM:10nM, anti-RXR (NR concentration 30 nM, RXRa partner concentration 10 nM)
Procedure, shortened: as §1

[10] = system: PPARg:RXRa 90nM:30nM, anti-RXR (NR concentration 90 nM, RXRa partner concentration 30 nM)
Procedure, shortened: as §1

[11] = system: PPARg:RXRa DBDmut IVT, anti-RXR (DBD mutation: RXRa K156A/R161A, NR concentration 270 nM, RXRa partner concentration 90 nM)
Procedure, shortened: as §1

[12] = system: PPARg:RXRa IVT, anti-PPARg (NR concentration 270 nM, RXRa partner concentration 90 nM)
Procedure, shortened: as §1

[13] = system: PPARg DBDmut:RXRa IVT, anti-PPARg (DBD mutation: PPARg1 K132A/R137A, NR concentration 270 nM, RXRa partner concentration 90 nM)
Procedure, shortened: as §1

[14] = system: PPARg DBDmut IVT, anti-PPARg (DBD mutation: PPARg1 K132A/R137A, NR concentration 270 nM)
Procedure, shortened: as §1

[15] = system: PPARg homodimer (NR concentration 180 nM)
Procedure, shortened: as §1

[16] = system: PXR:RXRa (NR concentration 270 nM, RXRa partner concentration 90 nM)
Procedure, shortened: as §1

[17] = system: PXR homodimer (NR concentration 270 nM)
Procedure, shortened: as §1

[18] = system: RARa:RXR (NR concentration 270 nM, RXRa partner concentration 90 nM)
Procedure, shortened: as §1

[19] = system: RARa homodimer (NR concentration 270 nM)
Procedure, shortened: as §1

[20] = system: RARb:RXRa (NR concentration 270 nM, RXRa partner concentration 90 nM)
Procedure, shortened: as §1

Sequence | PBM binding z-score [1] | PBM binding z-score [2] | PBM binding z-score [3] | PBM binding z-score [4] | PBM binding z-score [5] | PBM binding z-score [6] | PBM binding z-score [7] | PBM binding z-score [8] | PBM binding z-score [9] | PBM binding z-score [10] | PBM binding z-score [11] | PBM binding z-score [12] | PBM binding z-score [13] | PBM binding z-score [14] | PBM binding z-score [15] | PBM binding z-score [16] | PBM binding z-score [17] | PBM binding z-score [18] | PBM binding z-score [19] | PBM binding z-score [20]
TCGAGTAGGTTAGGGGCATTCCGAATGGCGTCGA | 0.369 | 0.403 | -0.233 | 0.645 | -0.872 | 1.25 | 0.541 | 2.27 | 1.24 | 1.64 | 2.28 | 1.28 | -1.42 | -0.881 | 0.639 | 0.385 | -0.429 | 0.334 | -0.756 | 1.06
CAGCCTAGGTAAGGGCCAGTATAGGAGGAACGTT | -0.618 | -0.931 | -0.62 | -1.05 | -1.17 | -0.738 | -0.026 | -0.51 | -0.469 | -0.635 | -0.707 | -0.473 | 0.308 | -0.484 | 0.0729 | -0.698 | -0.364 | -0.562 | -0.726 | -0.0366
CGTCCAAGGTCATAGGAGGGCAGTGAAGACAGAT | 7.39 | 6.11 | 1.55 | 4.12 | 0.284 | 5.68 | 5.29 | 5.19 | 1.85 | 3.99 | 3.1 | 3.89 | 1.14 | 0.568 | 2.4 | 6.12 | 1.56 | 4.4 | 0.613 | 5.06
TTACCAAGGTGAGCTGAGGGCGTTGATCCAACTC | 0.29 | -0.133 | -0.543 | -0.27 | -1.16 | 0.372 | -0.203 | -0.041 | -0.278 | -0.0993 | 1.02 | 1.45 | 0.0128 | -0.0146 | -0.525 | 3.08 | -0.168 | 1.11 | -0.757 | 1.1
CCCGAAAGGTCGTGCTCAGGTGAGTATACCAAAC | 5.73 | 4.05 | 0.438 | 3.37 | 0.415 | 4.94 | 2.94 | 3.87 | 0.899 | 2.53 | 0.981 | 1.75 | 0.719 | 0.627 | 2.37 | 3.19 | 0.159 | 4.35 | 0.613 | 4.01
CCGACTGGGGCAAAGGTTACCATACTCAGTACGA | 1.57 | 1.66 | 0.0551 | 2.1 | -0.895 | 5.49 | 11.2 | 9.84 | 8.71 | 11.5 | 4.37 | 6 | 0.389 | -0.153 | 1.16 | 2.32 | -0.304 | 3.94 | 0.0257 | 2.4
TCATATAGGTAAATACTAGGTGAAAGTCCGATCT | 1.19 | 1.08 | 0.534 | 0.889 | 0.276 | 2.16 | 2.46 | 3.26 | 4.4 | 3.92 | 4.28 | 4.37 | 1.5 | 1.37 | 1.15 | 0.747 | 0.389 | 1.15 | 1.65 | 0.482
CGTCCAAGGTCATAGGAGGTCAGTAAAGACAGAT | 7.75 | 7.7 | 5.05 | 6.36 | 1.18 | 5.96 | 5.82 | 6.05 | 2.41 | 4.8 | 3.22 | 4.57 | 1 | 1.13 | 5.13 | 6.88 | 4.18 | 6.22 | 2.02 | 5.38
GCTATTAGTTGAAAGGCCAACCGAATGATTCTCG | 0.0459 | 0.417 | 0.216 | 0.305 | -0.435 | 1.3 | 1.43 | 3.21 | 1.27 | 2.6 | 0.47 | 0.355 | 0.179 | -0.242 | 0.874 | 0.178 | -0.082 | 0.627 | 0.368 | 1.56
CGAACCAGGGCATGAGTTGATAGCAAATGCCGAT | -0.0641 | -0.00251 | -0.295 | -0.304 | -1.08 | 0.552 | 1.15 | 1.2 | -0.166 | 0.593 | 2.9 | 2.29 | -0.69 | 0.106 | 0.228 | -0.0525 | -0.0221 | -0.0885 | -0.263 | 1.02
CAAACTAGGTCAAGAGGTCAGAGTCCGCTTCCCG | 5.85 | 5.23 | 3.2 | 4.21 | 0.8 | 6.08 | 9.79 | 7.9 | 6.89 | 8.32 | 8.57 | 8.53 | 2.77 | 1.17 | 6.51 | 5.04 | 0.812 | 6.67 | 3.26 | 5.15
TCAGACAGGTGAAGGTAACTAAGGTACGCAGTCG | 1.03 | 2.57 | -0.132 | 1.44 | -0.0558 | 1.51 | 0.892 | 2.34 | 3.8 | 3.21 | 2.56 | 1.27 | 0.501 | 0.42 | 0.309 | 0.646 | 0.152 | 1.22 | 0.362 | 1.24
CAAACTAGATCAAGGTCAAAGTCGGTTTGTGCCA | 4.53 | 4.46 | 3.64 | 3.65 | 0.973 | 4.54 | 3.63 | 3.99 | 1.31 | 2.91 | 3.37 | 3.93 | 1.86 | -0.496 | 1.73 | 4.01 | 1.98 | 3.96 | 0.755 | 3.92
TCTATTAGTTGCAGGGCAACCGACGAGTCCGTTT | 0.562 | 0.804 | 0.147 | 0.702 | 0.559 | 0.736 | -0.219 | 1.62 | 3.41 | 2.38 | 2.17 | 1.01 | 0.15 | 1.26 | 0.494 | 0.353 | 0.498 | 0.391 | 0.736 | 0.851
